# HP1b chromo inh: HP1-beta chromodomain-methylated histone interaction inhibition; P83916; AlphaScreen HP1-beta / biotin-H3K9me3 peptide binding; Potency, µM (highest dose often 114 µM), actives largely listed as inhibitors; 390,000 compounds, 0.56% hits; AID 540317; note: nearly all actives have a fitted effect of over 70% in size
#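 AlphaScreen: HP1-beta (50 nM) preformed 30 min with biotin-H3(1-18)K9me3 peptide (50 nM) in PBS pH 7.4, 0.01% Tween-20. Compound added for 30 min at RT, then streptavidin donor/nickel chelate acceptor beads (10 ug/mL) for 30 min.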
# BAZ2B inh: blocks human BAZ2B; 360,000 compounds, 4.4% hits; Q9UIF8; AID 504333; Potency, µM (doses to about 114 µM), most hits filed as inhibitors; AlphaScreen BAZ2B-H3K14Ac peptide displacement; note: nearly all actives have a fitted effect of over 60% in size
# Target sequence (Q9UIF8 whole entry, looked up): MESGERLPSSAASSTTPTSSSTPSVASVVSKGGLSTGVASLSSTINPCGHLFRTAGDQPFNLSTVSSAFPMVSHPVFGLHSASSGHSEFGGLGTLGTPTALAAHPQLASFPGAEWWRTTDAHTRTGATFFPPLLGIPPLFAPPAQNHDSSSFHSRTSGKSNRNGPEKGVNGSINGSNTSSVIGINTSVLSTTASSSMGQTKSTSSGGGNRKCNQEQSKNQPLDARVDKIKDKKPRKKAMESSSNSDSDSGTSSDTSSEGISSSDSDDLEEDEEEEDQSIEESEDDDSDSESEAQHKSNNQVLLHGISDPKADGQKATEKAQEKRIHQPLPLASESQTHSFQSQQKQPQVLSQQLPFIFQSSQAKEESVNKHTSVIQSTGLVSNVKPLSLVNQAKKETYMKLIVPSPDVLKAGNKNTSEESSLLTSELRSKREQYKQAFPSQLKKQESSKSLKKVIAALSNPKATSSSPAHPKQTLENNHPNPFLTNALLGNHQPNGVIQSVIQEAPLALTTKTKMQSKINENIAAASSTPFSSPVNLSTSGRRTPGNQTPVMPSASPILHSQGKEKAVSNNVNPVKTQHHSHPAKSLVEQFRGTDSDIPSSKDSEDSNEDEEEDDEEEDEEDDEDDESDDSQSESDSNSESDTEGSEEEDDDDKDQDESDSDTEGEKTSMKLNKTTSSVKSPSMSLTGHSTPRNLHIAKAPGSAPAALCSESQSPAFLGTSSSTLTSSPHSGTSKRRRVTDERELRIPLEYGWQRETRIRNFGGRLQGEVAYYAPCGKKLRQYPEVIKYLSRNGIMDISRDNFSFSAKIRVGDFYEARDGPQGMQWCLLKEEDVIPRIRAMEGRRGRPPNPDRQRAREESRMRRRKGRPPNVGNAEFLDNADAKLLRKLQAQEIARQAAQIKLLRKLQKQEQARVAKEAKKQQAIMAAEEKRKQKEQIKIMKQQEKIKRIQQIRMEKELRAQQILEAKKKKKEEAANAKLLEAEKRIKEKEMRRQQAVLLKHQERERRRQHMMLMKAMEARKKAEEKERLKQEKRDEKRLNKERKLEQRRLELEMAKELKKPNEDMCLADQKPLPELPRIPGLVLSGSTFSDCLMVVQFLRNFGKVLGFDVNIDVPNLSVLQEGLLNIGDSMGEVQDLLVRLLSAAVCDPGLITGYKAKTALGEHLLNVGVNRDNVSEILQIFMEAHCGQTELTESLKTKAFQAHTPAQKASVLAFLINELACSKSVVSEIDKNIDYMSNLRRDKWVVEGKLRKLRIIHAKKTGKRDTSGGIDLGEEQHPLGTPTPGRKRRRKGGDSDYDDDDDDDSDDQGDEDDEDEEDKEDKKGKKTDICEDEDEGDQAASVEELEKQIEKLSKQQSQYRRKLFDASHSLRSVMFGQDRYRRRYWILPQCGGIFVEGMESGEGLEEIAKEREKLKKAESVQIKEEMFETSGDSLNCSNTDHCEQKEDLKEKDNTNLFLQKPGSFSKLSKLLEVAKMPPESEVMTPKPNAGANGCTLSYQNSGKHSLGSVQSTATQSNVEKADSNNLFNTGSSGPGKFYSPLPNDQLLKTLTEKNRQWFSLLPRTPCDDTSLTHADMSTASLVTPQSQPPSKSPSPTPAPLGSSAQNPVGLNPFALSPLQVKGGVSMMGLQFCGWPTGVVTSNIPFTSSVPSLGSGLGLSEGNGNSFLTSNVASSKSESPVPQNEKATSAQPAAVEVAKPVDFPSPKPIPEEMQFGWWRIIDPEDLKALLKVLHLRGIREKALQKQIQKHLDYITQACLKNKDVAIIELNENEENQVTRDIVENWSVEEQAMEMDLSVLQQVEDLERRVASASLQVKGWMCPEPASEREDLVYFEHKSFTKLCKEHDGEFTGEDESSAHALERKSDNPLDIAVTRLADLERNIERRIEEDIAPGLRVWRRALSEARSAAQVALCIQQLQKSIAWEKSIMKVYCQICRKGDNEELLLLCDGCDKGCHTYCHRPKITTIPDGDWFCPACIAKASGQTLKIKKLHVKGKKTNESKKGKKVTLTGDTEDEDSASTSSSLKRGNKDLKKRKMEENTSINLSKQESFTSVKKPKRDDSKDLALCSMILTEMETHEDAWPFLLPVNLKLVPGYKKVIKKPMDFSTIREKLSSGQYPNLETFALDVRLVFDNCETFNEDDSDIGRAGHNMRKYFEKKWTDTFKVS
#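 AlphaScreen luminescence quantifies BAZ2B engagement of H3K14Ac peptide; the protein and biotinylated peptide are both at 50 nM final, buffer PBS pH 7.4 with 0.01% Tween-20, all steps at room temperature.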
# Sfp inh: Sfp phosphopantetheinyl transferase inhibition; Potency, µM, usual class: inhibitors; Biochemical Sfp PPTase activity, qHTS; 310,000 compounds, 3.5% hits; AID 1490;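 note: the enzyme is Sfp with the accession as filed and its product quenches rhodamine fluorescence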
#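 Fluorescence-quenching assay: 15 nM Sfp-PPTase preincubated 15 min at room temperature with compound, then 5 uM rhodamine-CoA and 12.5 uM BHQ-2-labelled YbbR peptide added. Fluorescence (ex 525/em 598 nm) read at start and after 30 min; difference gives rate.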
# PLK1 PBD inh: PLK1 (human) polo-box domain binding inhibition; P53350; Plk1 PBD binding of FITC phosphopeptide, fluorescence polarization; Potency, µM, hits mostly inhibitors; 360,000 compounds, 2.8% hits; note: series mostly up to about 57 µM; nearly all actives have a fitted effect of over 65% in size
# JMJD2A Tudor inh: JMJD2A Tudor domain (human) inhibition; O75164; 390,000 compounds, 4.4% hits; AlphaScreen JMJD2A-Tudor / H3K4me3 peptide binding; Potency, µM (series often up to 114 µM), actives largely listed as inhibitors; AID 504339; note: nearly all actives have a fitted effect of over 50% in size
# G9a block: blocks human histone lysine methyltransferase G9a | Potency, µM (doses to about 102 µM), hits mostly inhibitors | 350,000 compounds, 8.8% hits | G9a H3K9 monomethylation, AlphaScreen, 2 h | Q96KQ7; note: nearly all actives have a fitted effect of over 75% in size
#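 Readings reflect AlphaScreen signal from monomethyl-H3K9 antibody detection. HMT at 20 nM; substrate b-H3K9 500 nM; cofactor SAM 20 uM; 2 h RT reaction; compounds tested as titrations in qHTS with 15 min preincubation.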
# Hits are given with their value; - = inactive; ? = inconclusive; . = no result given; [ ] = remark or other dose. Shown are actives, neighbours in structure and some others; about 12% of the full set was active somewhere. Calls come from the whole dose curve; as a rule, active = well fitted curve in the direction sought with a large enough effect; inconclusive = small, poorly fitted or top-dose-only effect, or another doubt; inactive = no such curve, though single readings can be large; an effect the other way counts as inactive or inconclusive.
SMILES,HP1b chromo inh,BAZ2B inh,Sfp inh,PLK1 PBD inh,JMJD2A Tudor inh,G9a block
CCOC(=O)c1sc(C)c2c1NC(c1ccc(Cl)cc1)NC2=O (stereo not given),-,-,-,-,-,-[2.33 µM]
O=C(CCl)Nc1cc2[nH]c(=O)[nH]c2cc1Br,-,-,-,-,-,50µM
CCOc1ccc(NC(=O)Cn2c(=O)n(Cc3ccc(C(=O)NCc4ccc5c(c4)OCO5)cc3)c(=O)c3ccccc32)cc1,-,-,.,.,-,-
CCN(CC)c1cc2c(c3c1ccn3C)C1CCC2C1 (stereo not given),.,.,.,-,.,.
Cc1cccc(Cn2cnc3c(cnn3-c3ccc(Cl)cc3)c2=O)c1,-,-,.,.,-,-
Brc1ccc(C2=Nc3cccc4cccc(c34)N2)o1,45µM,?,-,-,?,16µM
Cc1sc2c(c1C)C(=O)NC(c1cccc(O)c1)N2 (stereo not given),.,-,40µM,.,.,45µM
O=C(NCc1ccccc1)NC1COc2ccccc2C1 (stereo not given),-,-,.,.,-,-
CC1(C)Cc2c(cnn2-c2cccc(F)c2)C(NC(=O)c2ccc(=O)[nH]n2)C1 (stereo not given),-,-,-,-,-,.
CCOc1cc(/C=C2/NC(=O)NC2=O)cc(Br)c1OCc1ccc(C(=O)O)cc1,?,70.8µM,-,?,?,44.7µM
COc1ccc(OCC(=O)N/N=C/c2cccc3cccnc23)cc1,-,.,.,-,79.4µM,.
CC1CC(N(C(=O)c2ccc(Cl)cc2)c2ccccc2)c2ccccc2N1C(=O)c1ccco1 (stereo not given),-,-,-,-,-,45µM
CCn1nc(CC(C)C)cc1C(=O)N1CCCC(Nc2ccc(OC)cc2)C1 (stereo not given),-,-,-,26.7µM,?,?
Cc1c(N=C2C=C(Br)C(=O)C(Br)=C2)c(=O)n(-c2ccccc2)n1C,28µM,20µM,40µM,6.7µM,56µM,7.1µM
Nc1c(C(=O)N2CCCC2)sc2nc3c(cc12)CCCCCC3,-,-,56.2µM,-,-,?
COc1ccc2c(c1)C(=O)C(=O)N2,-,?,-,-,-,-
Cc1ccc(NC(=O)CSCC(=O)Nc2cc(C(F)(F)F)ccc2N2CCOCC2)cc1,-,-,.,-,-,-
C[N+]12CCCCC1C(COC(=O)c1ccc3c(c1)OCO3)CCC2 (stereo not given),?,?,-,-,20µM,?
Cc1cn(CC(=O)NCCc2ccccn2)c(=O)[nH]c1=O,-,.,.,21µM,?,.
CCc1nnc(NC(=O)CSc2nnc(COc3ccccc3C)o2)s1,-,-,?,-,-,50µM
CCOC(=O)N1CCC(NC(=O)c2ccc3c(Cl)c4c(nc3c2)CCCC4)CC1,-,-,25µM,-,-,-
Cn1ccc2cc(S(=O)(=O)N3CCCC(C(=O)NCc4ccc(F)cc4)C3)ccc21 (stereo not given),-,-,.,.,-,-
COc1ccc(NC(=O)c2c(C)oc3ccc(O)c(CN4CCCCCC4)c23)cc1Cl,-,?,.,.,-,-
CC(=O)Nc1ccc(N2C(=O)CC(Sc3nc4ccccc4s3)C2=O)cc1 (stereo not given),-,-,-,-,-,28.2µM
CCCCn1c(SCC(=O)c2cc(OC)ccc2OC)nc2cc(S(N)(=O)=O)ccc21,-,-,-,?,-,?
SMILES,HP1b chromo inh,BAZ2B inh,Sfp inh,PLK1 PBD inh,JMJD2A Tudor inh,G9a block
N#Cc1c(-n2ncnc2-c2cccc(Br)c2)sc2c1CCCCC2,-,-,.,.,?,-
CCN(CC)S(=O)(=O)c1ccc(N2CCOCC2)c(NC(=O)c2ccc(C#N)cc2)c1,-,?,-,-,-,11µM
COc1ccc(/C=C2\SC(=S)N(CCCC(=O)N3CCN(C)CC3)C2=O)cc1OC,-,.,.,-,-,.
Cc1ccccc1OCCOC(=O)c1c(-c2ccccc2)noc1C,-,-,-,-,-,-
Cc1ccc(OCCC(=O)OCC(=O)Nc2ccccc2)cc1,-,-,-,-,-,-
C(=N\Nc1nc(-c2ccccc2)cs1)/c1cccnc1,-,?,56µM,-,?,?
O=C(Cc1ccc(NS(=O)(=O)c2cccc(C(F)(F)F)c2)cc1)NCCN1CCOCC1,-,-,.,-,-,-
Cc1ccc(S(=O)(=O)N2CCN(c3cc4c(cc3[N+](=O)[O-])n(C)c(=O)n4C)CC2)cc1,-,?,-,-,-,?
CC(=O)c1ccc(NC2c3ncccc3C(=O)N2Cc2ccc(F)cc2)cc1 (stereo not given),-,?,-,-,-,.
CC(=O)Nc1ccc(NC(=O)c2nc(S(=O)(=O)Cc3ccccc3)ncc2Cl)cc1,-,-,-,16.8µM,-,-[0.501 µM]
COc1ccc(NC(=S)NNC(=O)c2cccnc2)cc1OC,-,-,-,-,-,44.7µM
Cc1ccc(-c2n[nH]c(=S)n2/N=C/c2sccc2C)cc1,-,-,-,-,-,0.63µM
COc1ccc(C(CCN2CCCC(C)C2)c2c(OC)cc(OC)c3c(-c4ccccc4)cc(=O)oc23)cc1 (stereo not given),-,-,?,-,?,-[12.7 µM]
O=C(NCCc1ccccc1)C1CCC(CNS(=O)(=O)c2ccc(F)cc2)CC1 (stereo not given),-,-,-,-,-,-
CCOc1ccc(CCNC(=O)Cn2ccc3cc(S(=O)(=O)N4CCCCCC4)ccc32)cc1,-,-,.,.,-,-
COc1cc(/C=C/c2nc3ccccc3c(=O)[nH]2)cc(Br)c1O,-,?,-,-,-,?
CN(C)CCCNC(=O)/C(=C/c1ccc(-c2ccc([N+](=O)[O-])cc2)o1)NC(=O)c1ccccc1,-,-,-,-,-,-
CC(=O)Nc1ccc(NS(=O)(=O)c2ccc3[nH]c4c(c3c2)CCCCC4)cc1,-,-,.,.,-,-
CCOc1ccccc1N1CCN(S(=O)(=O)c2ccc3c4c(cccc24)C(=O)N3)CC1,-,50µM,-,-,56µM,?
Cc1ccc(-c2nnc3ccc(SCC(=O)c4ccccc4)nn23)cc1,-,.,.,.,-,.
CCCC1C2CN(C(C)=O)CC=C2C(C#N)=C(N)C1(C#N)C#N (stereo not given),-,-,-,-,-,14µM
O=C(O)CSc1c2c(nc3cc(C(=O)NCCN4CCOCC4)ccc13)CCC2,-,?,89.1µM,-,-,?
CN(C)S(=O)(=O)c1ccc2c(c1)nc(CCC(=O)NCCc1ccc(Cl)cc1)n2C,-,-,-,-,-,-
CCOC(=O)c1cccc(NC(=O)CSc2ncc3c(n2)-c2ccccc2N(C)S3(=O)=O)c1,-,-,.,.,-,-
Cc1ccc(N=Nc2cc(C)ccc2O)c(C)c1,?,5.6µM,-,-,45µM,7.9µM
COc1ccc(N=C2O/C(=C/c3sc(=S)n(CC4CCCO4)c3O)N=C2C#N)cc1 (stereo not given),?,8.91µM,2.82µM,-,?,11.2µM
COc1ccc(/C(C)=N/NC(=O)CNC(=O)/C=C\c2ccccc2)c(OC)c1,-,?,-,-,-,-
